In article PMC4336329 (PLoS ONE, 2015):
The campaign covered roughly 310,000 compounds. About 14,000 (4.5%) showed an effect of 50% or more. Effects have a minus sign here. For the sample, strong results were picked, then their nearest neighbours and some compounds at random.

target: human ether-à-go-go-related gene (hERG) potassium channel (human, UniProt Q12809); assay: primary screen, population patch clamp on CHO cells stably expressing hERG; higher = less effect of the substance
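Further: peak tail current of the secondary pulse compared with the same well before compound.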

Sequence of human ether-à-go-go-related gene (hERG) potassium channel (Q12809 whole entry, looked up): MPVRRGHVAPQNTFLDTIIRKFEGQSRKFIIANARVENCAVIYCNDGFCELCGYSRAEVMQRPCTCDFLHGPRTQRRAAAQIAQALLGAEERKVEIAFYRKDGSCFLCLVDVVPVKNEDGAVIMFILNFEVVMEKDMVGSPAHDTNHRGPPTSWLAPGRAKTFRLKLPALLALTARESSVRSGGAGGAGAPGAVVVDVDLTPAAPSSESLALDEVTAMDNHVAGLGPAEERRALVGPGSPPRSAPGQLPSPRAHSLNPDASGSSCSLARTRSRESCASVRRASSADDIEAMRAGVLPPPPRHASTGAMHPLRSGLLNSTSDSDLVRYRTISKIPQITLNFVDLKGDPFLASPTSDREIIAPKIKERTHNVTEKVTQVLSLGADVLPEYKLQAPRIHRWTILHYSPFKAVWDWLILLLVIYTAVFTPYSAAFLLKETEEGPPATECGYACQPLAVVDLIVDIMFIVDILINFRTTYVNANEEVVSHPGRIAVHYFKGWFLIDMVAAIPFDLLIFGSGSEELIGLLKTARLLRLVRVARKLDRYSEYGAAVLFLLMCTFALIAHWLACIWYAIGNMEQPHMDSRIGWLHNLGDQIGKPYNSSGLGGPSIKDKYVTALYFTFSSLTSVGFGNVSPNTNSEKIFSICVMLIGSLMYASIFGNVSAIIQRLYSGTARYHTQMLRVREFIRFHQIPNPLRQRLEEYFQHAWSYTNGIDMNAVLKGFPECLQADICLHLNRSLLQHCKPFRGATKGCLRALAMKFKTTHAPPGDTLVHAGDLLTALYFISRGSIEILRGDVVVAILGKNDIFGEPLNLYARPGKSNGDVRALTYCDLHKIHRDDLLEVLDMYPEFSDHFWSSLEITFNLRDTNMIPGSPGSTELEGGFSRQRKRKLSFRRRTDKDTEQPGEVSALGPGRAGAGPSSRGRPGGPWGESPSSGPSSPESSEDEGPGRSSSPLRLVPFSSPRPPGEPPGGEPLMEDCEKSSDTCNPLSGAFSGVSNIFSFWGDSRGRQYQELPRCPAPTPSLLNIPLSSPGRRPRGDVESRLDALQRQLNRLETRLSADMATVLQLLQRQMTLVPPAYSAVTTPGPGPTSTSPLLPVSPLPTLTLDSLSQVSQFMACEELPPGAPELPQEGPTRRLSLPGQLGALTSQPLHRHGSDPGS

Row | SMILES | hERG current change (%, negative = inhibition) at 10uM
1 | O=C(Nc1ccccc1N1CCCCC1)C1=COCCO1 | -32.6%
2 | Cc1cccn2cc(-c3cccc(S(=O)(=O)N4CCOCC4)c3)nc12 | 0.676%
3 | CC(=O)c1c(N2CCN(c3cccc(Cl)c3)CC2)nc(=S)n(-c2ccccc2)c1C | -68.8%
4 | CCC1(C)Cc2c(sc3c2c(=O)n(-c2ccccc2)c(=O)n3C)CO1 (stereo not shown) | 5.26%
5 | CCOC(=O)C1CCN(c2cc(C)nc3cc(-c4cccc(F)c4)nn23)CC1 | -5.74%
6 | COc1cccc(CC(=O)N2CCN(c3ccccc3[N+](=O)[O-])CC2)c1 | -21%
7 | O=C(NCCCN1CCCC1)c1ccc(CS(=O)(=O)c2ccc(Br)cc2)o1 | -16.7%
8 | O=C(CSc1nnc(CNC(=O)c2cccc(C(F)(F)F)c2)o1)NC1CCCC1 | 5.51%
9 | Cc1ccc(NC(=O)CSc2nnc(C)n2-c2ccccc2)cc1 | -3.7%
10 | Cc1ccc(NC(=O)N2CCc3ccccc3C2)cc1C | 15.2%
11 | COc1ccc(CCNCc2ccc(OCc3ccc(Cl)nc3)c(OC)c2)cc1OC.Cl | -63.3%
12 | Cc1cc(NC(=O)CSc2cc(Cl)ccc2Cl)n(-c2ccccc2)n1 | -20.2%
13 | COc1ccc(N2CCN(C(CNC(=O)COc3ccccc3)c3ccco3)CC2)cc1 (stereo not shown) | -67%
14 | Cc1ccc(-c2nc(C#N)c(NCCN3CCCCC3)o2)cc1 | -55.8%
15 | CCOC(=O)c1[nH]cnc1C(=O)Nc1cccc(OC)c1 | 2.14%
16 | O=C(Nc1ccccc1N1CCCC1)c1cccc(F)c1 | 6.24%
17 | CCc1cccc(C)c1NC(=O)CSc1nc(-c2ccccc2F)nc2nc[nH]c12 | 3.31%
18 | N#Cc1cccc(NC(=O)CN2CCCCCC2)c1 | -10.9%
19 | O=C(Nc1cc([N+](=O)[O-])ccc1N1CCCC1)c1ccco1 | -34.5%
20 | COc1ccc(C(NC(=O)CN2CCCCCC2)c2ccc(OC)cc2)cc1 | -65.9%
21 | CN1CCN(CCC(=O)Nc2cccc(Br)c2)CC1 | -19%
22 | C=C(C)C(=O)N1CC2(CC(c3cccc(NC(=O)/C(C)=C\C)c3)=NO2)C[C@H]1C(N)=O (stereo partly shown) | 2.26%

Row | SMILES | hERG current change (%, negative = inhibition) at 10uM
23 | N#Cc1nc(-c2ccco2)oc1NCc1ccc(F)cc1 | -4.84%
24 | O=C(c1cc(COc2ccc(F)cc2Cl)on1)N(CCO)Cc1cccs1 | -31.6%
25 | COc1ccc2cc(CN(CC3CCCO3)S(=O)(=O)c3ccccc3Cl)c(=O)[nH]c2c1 (stereo not shown) | -36.7%
26 | COc1ccc(-c2ccc3nnc(SCC(=O)NCC4CCCO4)n3n2)cc1 (stereo not shown) | -9.98%
27 | COc1ccc(CCNC(=O)c2ccc3c(c2)SC2=NS(=O)(=O)CCN23)cc1 | -60.4%
28 | O=C(CN1CCN(c2ncc(C(F)(F)F)cc2Cl)CC1)NC(=O)NCc1ccccc1 | 4.2%
29 | CCOc1ccc(N2C(=O)CC(Sc3nc(-c4cccs4)cc(C(F)(F)F)c3C#N)C2=O)cc1 (stereo not shown) | 10.2%
30 | CCOC(=O)c1cc(C)n(S(=O)(=O)c2ccc(C)cc2)c1C | -2.18%
31 | C/C(CC(=O)Nc1ccccn1)=N\NC(=O)Cc1cccc2ccccc12 | 1.01%
32 | Cc1ccc(C)c(OCc2nc3ccc(S(=O)(=O)Nc4c(C)n(C)n(-c5ccccc5)c4=O)cc3[nH]2)c1 | 7.31%
33 | O=C(c1cccc(C(F)(F)F)c1)C1CCCN(Cc2cccc(OCCO)c2)C1 (stereo not shown) | -47.4%
34 | COc1ccc(CNC(=O)c2ccc3c(=O)n(CCCN4CCCC4=O)c(=S)[nH]c3c2)cc1 | 19%
35 | COc1ccc(Cl)cc1NC(=O)CN1CCN(S(=O)(=O)N2CCC(C)CC2)CC1 | -32.1%
36 | CCN1CCN(CCCN(Cc2ccco2)C(=S)Nc2ccccc2Cl)CC1 | -53.5%
37 | O=C(COc1ccccc1)N1CCN(C/C=C/c2ccccc2)CC1 | -58.1%
38 | COc1ccc(/C=C/C(=O)NCCCN2CCCCCC2)cc1 | -58.3%
39 | Cc1ccc2c(CN3CCCCC3)cc(=O)oc2c1C | -1.49%
40 | Cc1cnn(Cc2cccnc2)c1N | 8.46%
41 | c1ccc(-c2noc(CC3CCCCC3)n2)nc1 | 6.32%
42 | CCOC(=O)c1c(NC(=O)CSc2nnnn2-c2ccccc2)sc2c1CC(C)(C)NC2(C)C | -64.3%
43 | CCn1c(SCc2ccc(F)cc2)nnc1C1CCN(S(=O)(=O)c2ccc(OC)cc2)CC1 | -64.3%
44 | O=C(COC(=O)c1ccccc1NC(=O)c1ccco1)NC1CC1 | -19%

Row | SMILES | hERG current change (%, negative = inhibition) at 10uM
45 | CC[N+](CC)(CC#CCO)CC#Cc1ccccc1.[Br-] | 33.7%
46 | Cc1ccc(C)c(S(=O)(=O)N2CCC3(CC2)OCCN3S(=O)(=O)c2cccs2)c1 | 5.64%
47 | COc1ccccc1C(=O)C1CCCN(Cc2cnc(C)s2)C1 (stereo not shown) | -8.13%
48 | COc1ccc(CNC(=O)c2ccc3c(c2)N(C)CCS3)cc1 | -2.44%
49 | Cc1cc(Br)ccc1NC(=O)CN(C)C(=O)C1CSC2(C)CCC(=O)N12 (stereo not shown) | 11.5%
50 | Cc1nnc2ccc(-c3cccc(NC(=O)Cc4cccs4)c3)nn12 | -25.9%
51 | c1ccc2c(c1)CCCC2NC1=NCCC1 (stereo not shown) | -2.53%
52 | O=C(COC(=O)C1CCN(S(=O)(=O)c2cccc3cccnc23)CC1)c1ccccc1 | 7.23%
53 | CCOc1ccc(CN2CCCC(CO)(Cc3ccc(F)cc3)C2)cc1 (stereo not shown) | -62%
54 | COc1cccc(NC(=O)Cn2nc(Cc3cccnc3)c3ccccc3c2=O)c1 | -34.6%
55 | Cc1ccccc1OCC(=O)OCC(=O)Nc1ccc(N2CCOCC2)cc1 | 9.51%
56 | CCCc1nn(C)c2c(=O)[nH]c(-c3ccccc3OCC)nc12 | 7.87%
57 | CCOC(=O)c1cc2c(=O)n3cccc(C)c3nc2n(CC(C)C)c1=NC(=O)c1ccco1 | -69.7%
58 | CCCCNS(=O)(=O)c1ccc2nc(-c3cccnc3)cc(C(=O)NC(C)C)c2c1 | 16.7%
59 | CN(CCCNC(=O)c1cc2c(Cl)nc3ccccc3c2s1)Cc1ccccc1 | -44.3%
60 | O=C(Nc1cccnc1Cl)c1cc([N+](=O)[O-])ccc1Cl | 9.09%
61 | Cl.O=C(COc1ccccc1)N1CCN(CC(O)COc2ccccc2)CC1 (stereo not shown) | -50.8%
62 | COC(=O)C(C#N)c1nc2ccccc2nc1N1CCN(Cc2ccc3c(c2)OCO3)CC1 (stereo not shown) | -2.48%
63 | COc1cccc(C(=O)C2CCCN(Cc3cccc4c3OCO4)C2)c1 (stereo not shown) | -49.4%
64 | COc1ccc(NC(=O)CN2CCC(C)CC2)cc1 | -4.51%
65 | Cc1ccc(N2C(=O)CC(Sc3cccs3)C2=O)cc1 (stereo not shown) | 12%
66 | Cc1ccccc1C(=O)N1CCC(C(=O)N(C)CCOc2ccccc2)CC1 | 9.06%

Row | SMILES | hERG current change (%, negative = inhibition) at 10uM
67 | O=C(COc1ccc2cc(Br)ccc2c1)N1CCCC1 | -50.1%
68 | O=C(CCCSc1nc2ccccc2c(=O)[nH]1)c1ccc(F)cc1 | 3.3%
69 | Cc1cc(Cn2nc(C(=O)NCc3cccc(C(F)(F)F)c3)cc2-c2ccccc2)on1 | -57%
70 | Cc1cccc(C(=O)O/N=C(\N)Cc2ccc([N+](=O)[O-])cc2)c1 | -64.3%
71 | Cc1c(CC(=O)N2C[C@H]3C[C@@H](C2)c2cccc(=O)n2C3)c(=O)oc2c(C)c(O)ccc12 | 4.94%
72 | COc1cc([N+](=O)[O-])cc(/C=N/NC(=O)Cn2cncn2)c1O | 5.88%
73 | CCN(CC)CCNCc1cc(Br)ccc1OCC(=O)NCc1ccccc1.Cl | -83.2%
74 | C/C(CC(=O)NCc1ccco1)=N\NC(=O)c1ccc([N+](=O)[O-])cc1Cl | 10.5%
75 | COc1ccc(-c2nnc(SCc3nnc(-c4ccccc4)o3)n2-c2ccccc2)cc1 | -9.78%
76 | N#Cc1c(N)n(-c2ccc(O)cc2)c2nc3ccccc3nc12 | 8.96%
77 | CC(C)(C)C1c2[nH]c3ccccc3c2CCN1CCCn1cccn1 (stereo not shown) | -19.5%
78 | CNC(=O)c1ccc(N(Cc2ccccc2C)S(C)(=O)=O)cc1 | -6%
79 | CC1=C(C(=O)OCc2ccccc2)C(c2ccc(-c3ccccc3)cc2)NC(=O)N1CCCCCC(=O)O (stereo not shown) | -2.3%
80 | O=C(COc1ccc(Cl)cc1)Nc1cccc(-c2ccc(N3CCOCC3)nn2)c1 | 0.684%
81 | CC1(C)CC(=O)c2sc(NC(=O)c3ccccc3)nc2C1 | 2.82%
82 | O=C(Nc1cccc(C(F)(F)F)c1)C(Sc1cccc[n+]1[O-])c1ccccc1 (stereo not shown) | -42.7%
83 | CCOc1ccc(NC(=O)CN2CCN(C3c4ccccc4-c4ccccc43)CC2)cc1 | -40.3%
84 | COc1ccccc1CC(=O)NCCc1c[nH]c2ccccc12 | 5.81%
85 | CC1CCCCN1CCNC(=O)c1cc2c(-c3ccccc3F)nn(C)c2s1 (stereo not shown) | -56.1%
